From PubChem BioAssay (NCATS) come the findings set out here.

Results filed as inconclusive are left out. Calls of active or inactive are those of the source. Unless noted, calls come from the whole dose curve.

The target in assay [1] is Peroxisome proliferator-activated receptor gamma (Homo sapiens) (UniProt P37231). As to the kind of experiment: qHTS assay for small molecule agonists of peroxisome proliferator-activated receptor gamma signaling (AID 588536; active = well fitted curve in the direction sought with a large enough effect in the signal ratio, with a control signal flat, not every such curve was filed as active; the % refers to the signal ratio;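 note: 0% = DMSO basal wells and 100% = rosiglitazone at 2 µM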). The conditions noted are these: HEK293 PPARg-UAS-bla, beta-lactamase ratio, 16 h, percent of rosiglitazone response, DMSO as zero; series mostly up to 76.7 µM. The gist of the method:
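Compound treatment: 16 h, 37 C, HEK293 GeneBLAzer cells. Detection: CCF4, 2 h RT. Values: Hill-fit EC50, efficacy as % of 2 uM rosiglitazone.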

The target is the same in assay [2]. Briefly: qHTS assay for small molecule antagonists of peroxisome proliferator-activated receptor gamma signaling (AID 588537; active = well fitted inhibition curve with a large enough effect in the signal ratio, with a control signal flat, not every such curve was filed as active; the % refers to the signal ratio;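 note: reporter cells co-stimulated with 50 nM rosiglitazone agonist during compound treatment; % of control where 0% means no effect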). The conditions noted are these: HEK293 PPARg-UAS-bla, beta-lactamase ratio, antagonist mode; series mostly up to 76.8 µM. The gist of the method: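 Fluorescence at 460 and 530 nm (405 nm excitation) reported beta-lactamase cleavage of CCF4 after 2 h room-temperature loading. HEK293 reporter cells in 1% charcoal/dextran-treated FBS had received compound and rosiglitazone for 16 h.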

Assay [3] has as its target Vitamin D3 receptor (Homo sapiens) (UniProt P11473). Briefly: qHTS assay for small molecule antagonists of vitamin D receptor signaling (AID 588541).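 Note: receptor activated by calcitriol during compound treatment; % is set by controls: 0 for no effect and ±100 for the full control effect.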 The conditions noted are these: HEK293T VDR-UAS-bla, beta-lactamase ratio, antagonist mode; series mostly up to 76.7 µM. The gist of the method:
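VDR-UAS-bla HEK293T cells in 2% charcoal-stripped FBS were stimulated with 1-alpha,25-dihydroxyvitamin D3 (3 nM final) plus compound for 16 h at 37 C. The beta-lactamase CCF4 readout was normalized to 50 nM agonist and DMSO, and Hill fits gave IC50.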
For orientation: Quantitative high-throughput screening tests each substance at several concentrations.

Assay [4] shares this target. As to the kind of experiment: qHTS assay for small molecule agonists of vitamin D receptor signaling (AID 588543).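 Note: 0% = DMSO basal and 100% = reference agonist control.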 The following applies: HEK293T VDR-UAS-bla, beta-lactamase ratio, 16 h; series mostly up to 76.8 µM. The gist of the method:
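qHTS in agonist mode: compound titrations stimulate a VDR-driven β-lactamase reporter in HEK293T cells over 16 h at 37 °C. Response normalized to 50 nM 1α,25-dihydroxyvitamin D3 = 100%, DMSO = 0%; Hill fitting gives EC50 and maximal response.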

Assay [5] is described as follows: qHTS assay for small molecule agonists of retinoid X receptor alpha signaling (AID 588544).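 For activation: 0% = DMSO basal wells and 100% = reference agonist.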 The following applies: HEK293T RXRa-UAS-bla, beta-lactamase reporter, 18 h; 530 nm emission.
Assay [6] has as its target Retinoic acid receptor RXR-alpha (Homo sapiens) (UniProt P19793). The assay is described as above. The conditions noted are these: HEK293T RXRa-UAS-bla, beta-lactamase reporter, 18 h; series mostly up to 76.7 µM.
Assay [7] deals with Thyroid hormone receptor beta (Homo sapiens) (UniProt P10828). Briefly: qHTS assay for small molecule agonists of thyroid hormone receptor beta signaling (AID 588545).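 Note: 0% = DMSO only and 100% = 10 nM T3.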 The conditions noted are these: TR-UAS-bla GripTite HEK 293, beta-lactamase ratio, agonist mode, 18 h, percent of T3 response, DMSO as zero; series mostly up to 76.7 µM. The gist of the method: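 Beta-lactamase reporter activity under TR response element control is measured in HEK 293 cells after 18 hrs compound exposure. Signal is ratiometric CCF4 fluorescence, 460/530 nm.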

Assay [8] is described as follows: qHTS assay for small molecule antagonists of retinoid X receptor alpha signaling (AID 588546; active = well fitted inhibition curve with a large enough effect in the signal ratio, with a control signal flat, not every such curve was filed as active; the % refers to the signal ratio;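 note: cells stimulated with 9-cis-retinoic acid as agonist; % is set by controls: 0 for no effect and ±100 for the full control effect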). The following applies: HEK293T RXRa-UAS-bla, beta-lactamase ratio, antagonist mode; measured here: W530 green channel, cytotoxicity proxy. The gist of the method:
(§1)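 Beta-lactamase reporter inhibition, read as CCF4 fluorescence ratio (ex 405, em 460/530 nm) after 2 h at RT. HEK293T UAS-bla cells, 2500/well, were stimulated with 9-cis-RA at 500 or 100 nM final alongside test compound for 18 h at 37 C.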

Assay [9] deals with Retinoic acid receptor RXR-alpha (Homo sapiens) (UniProt P19793). The description is as above. The following applies: HEK293T RXRa-UAS-bla, beta-lactamase ratio, antagonist mode. The gist of the method: as §1
For assay [10], the target named is Thyroid hormone receptor beta (Homo sapiens) (UniProt P10828). Briefly: qHTS assay for small molecule antagonists of thyroid hormone receptor beta signaling (AID 588547; active = well fitted inhibition curve with a large enough effect in the signal ratio, with a control signal flat, not every such curve was filed as active; the % refers to the signal ratio;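 note: cells stimulated with 0.4 nM T3 agonist during compound exposure; % is set by controls: 0 for no effect and ±100 for the full control effect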). The conditions noted are these: TR-UAS-bla HEK293, beta-lactamase ratio, antagonist mode, 18 h. The gist of the method:
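TR-UAS-bla GripTite HEK293 cells in 2% charcoal/dextran FBS medium; compounds 0.59 nM to 92 uM with T3 at 0.4nM final, 18 h at 37 C. Beta-lactamase read by CCF4 fluorescence (460/530 nm); Hill fits gave IC50 and efficacy.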

Assay [11] can be described thus: qHTS assay for small molecule agonists of the antioxidant response element (ARE) signaling pathway (AID 651741; active = well fitted activation curve with a large enough effect in the signal ratio; the % refers to the signal ratio; note: potency is the fitted concentration of half-maximal effect). The conditions noted are these: HepG2 ARE-bla reporter, beta-lactamase FRET ratio, 16 h; series mostly up to 96 µM. The gist of the method:
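Stably integrated ARE-beta-lactamase reporter HepG2 cells; 16 h compound incubation, 37 C; LiveBLAzer FRET substrate 2 h at room temperature; fluorescence intensity.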

Assay [12] can be described thus: qHTS assay for small molecule activators of the p53 signaling pathway (AID 651743; active = well fitted activation curve with a large enough effect in the signal ratio, not every such curve was filed as active; the % refers to the signal ratio; note: % of control where 0% means no effect). The following applies: HCT-116 p53RE-bla, beta-lactamase FRET ratio, 16 h; stronger effect = higher value. The gist of the method:
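Following 16 hours of compound exposure at 37 C, HCT-116 cells bearing the p53RE-bla reporter were loaded with LiveBLAzer B/G FRET substrate for 2 hours at room temperature and fluorescence intensity was recorded.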

The nature of assay [13]: qHTS assay for small molecule activators of the nuclear factor-kappa B (NF-kB) signaling pathway (AID 651749; active = well fitted activation curve with a large enough effect in the signal ratio; the % refers to the signal ratio; note: % of control where 0% means no effect). The conditions noted are these: NF-kB-bla ME-180 cells, beta-lactamase FRET ratio, 16 h; stronger effect = higher value. The gist of the method: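 In this qHTS format, compounds acting as activators increase NF-kB-driven beta-lactamase in ME-180 cells, measured as disrupted FRET after 16 hr exposure at 37C and 5% CO2.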

Assay [14] can be described thus: qHTS assay for small molecule disruptors of the mitochondrial membrane potential - 1 hr assay (AID 651754). Note: % is set by controls: 0 for no effect and ±100 for the full control effect; nearly all actives have a fitted effect of over 35% in size. The following applies: series mostly up to 92.2 µM. The gist of the method: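 Loss of mitochondrial potential shifts the cationic dye from red mitochondrial aggregates to green cytoplasmic monomers. Cells (HepG2) are treated with compound for 1 hr before a 30 min dye incubation at 37C.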

Assay [15] is described as follows: qHTS assay for small molecule disruptors of the mitochondrial membrane potential - 5 hr assay (AID 651755). Note: % is set by controls: 0 for no effect and ±100 for the full control effect; nearly all actives have a fitted effect of over 40% in size. The conditions noted are these: JC-1-type ratio dye; series mostly up to 92.2 µM. The gist of the method:
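Read-out: ratiometric Mito-MPS fluorescence, green monomer (ex 490/em 535) vs red mitochondrial aggregate (ex 540/em 590). HepG2 cells treated 5 hr at 37C before 30 min dye loading.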

Assay [16] has as its target Tumor necrosis factor (Homo sapiens) (UniProt P01375). As to the kind of experiment: qHTS assay to identify small molecules that stimulate Tumor Necrosis Factor-alpha (TNF-alpha) secretion (AID 651757; active = well fitted curve in the direction sought with a large enough effect in the signal ratio; the % refers to the signal ratio; note: 0% is about no effect). The conditions noted are these: Human cells, HTRF 665/615 ratio; series mostly up to 92.2 µM. The gist of the method:
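Human monocytic THP-1 cells are plated, treated with compound and held at 37 C for 17 hrs. Labeled anti-TNF-alpha antibody mixture is then added; after 3 hr at room temperature, TR-FRET signal reports secreted TNF-alpha.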

Assay [17] in a line: qHTS assay for environmental chemicals that activate the Aryl hydrocarbon Receptor (AhR) signaling pathway (AID 651777; active = well fitted curve in the direction sought with a large enough effect; an effect the other way counts as inactive or inconclusive; note: % of control where 0% means no effect; nearly all actives have a fitted effect of over 15% in size). The conditions noted are these: 1A2-DRE human hepatoma cells, luciferase, 24 h; stronger effect = higher value. The gist of the method:
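Following a 24 hr incubation with test chemicals at 37 C and 5% CO2, 1A2-DRE human hepatoma cells received One-Glo reagent; after 30 min at room temperature, luciferase output reflected CYP1A2 induction via AhR.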

For assay [18], the target named is Peroxisome proliferator-activated receptor alpha (Homo sapiens) (UniProt Q07869). As to the kind of experiment: qHTS assay for small molecule agonists of the peroxisome proliferator-activated receptor alpha (PPARalpha) signaling pathway (AID 651778; active = well fitted curve in the direction sought with a large enough effect; an effect the other way counts as inactive or inconclusive; note: % of control where 0% means no effect). The following applies: PathHunter PPARalpha complementation, chemiluminescence, 6 h; stronger effect = higher value. The gist of the method: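 Enzyme-fragment complementation assay in which ligand-bound PPARalpha translocates and forms an active enzyme that generates chemiluminescence. Cells were plated overnight, exposed to compound for 6 hr at 37 C, and then given detection reagent for 60 min at room temperature.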

The target in assay [19] is Nuclear receptor ROR-gamma (Homo sapiens) (UniProt P51449). As to the kind of experiment: qHTS assay for small molecule antagonists of the retinoid-related orphan receptor gamma (ROR-gamma) signaling pathway (AID 651802; active = well fitted curve in the direction sought with a large enough effect; an effect the other way counts as inactive or inconclusive;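 note: CHO cells with doxycycline-induced ROR-gamma expression; % is set by controls: 0 for no effect and ±100 for the full control effect; nearly all actives have a fitted effect of over 60% in size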). The following applies: ROR-gamma antagonist cell reporter assay; series mostly up to 92.2 µM. The gist of the method: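 Steps: cells dispensed; compound or DMSO transferred by pin tool; doxycycline added to induce the ROR response element-driven luciferase; plates held 16hr at 37C; ONE-Glo added and luminescence measured.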

Assay [20] addresses Nuclear receptor subfamily 1 group I member 2 (Rattus norvegicus) (UniProt Q9R1A7). Briefly: qHTS assay for small molecule activators of the rat pregnane X receptor (rPXR) signaling pathway (AID 651751; call rule not given here; note: 0% is about no effect). The following applies: rPXR reporter cells, luciferase (One-Glo), 24 h.

Peroxisome proliferator-activated receptor gamma (Homo sapiens), sequence (P37231 whole entry, looked up): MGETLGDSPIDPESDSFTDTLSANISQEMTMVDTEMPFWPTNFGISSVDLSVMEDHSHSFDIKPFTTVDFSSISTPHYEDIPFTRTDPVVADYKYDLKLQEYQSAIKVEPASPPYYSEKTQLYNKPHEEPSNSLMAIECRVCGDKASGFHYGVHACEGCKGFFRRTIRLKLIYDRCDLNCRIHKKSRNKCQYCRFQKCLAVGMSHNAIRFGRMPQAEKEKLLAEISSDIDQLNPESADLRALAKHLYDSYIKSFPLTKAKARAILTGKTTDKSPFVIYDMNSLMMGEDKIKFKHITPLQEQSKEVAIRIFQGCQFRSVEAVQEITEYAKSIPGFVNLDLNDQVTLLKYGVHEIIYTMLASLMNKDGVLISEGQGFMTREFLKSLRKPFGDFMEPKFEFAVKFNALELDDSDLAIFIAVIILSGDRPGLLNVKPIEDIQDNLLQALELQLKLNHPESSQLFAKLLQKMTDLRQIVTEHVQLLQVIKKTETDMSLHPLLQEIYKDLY
Vitamin D3 receptor (Homo sapiens), sequence (P11473 whole entry, looked up): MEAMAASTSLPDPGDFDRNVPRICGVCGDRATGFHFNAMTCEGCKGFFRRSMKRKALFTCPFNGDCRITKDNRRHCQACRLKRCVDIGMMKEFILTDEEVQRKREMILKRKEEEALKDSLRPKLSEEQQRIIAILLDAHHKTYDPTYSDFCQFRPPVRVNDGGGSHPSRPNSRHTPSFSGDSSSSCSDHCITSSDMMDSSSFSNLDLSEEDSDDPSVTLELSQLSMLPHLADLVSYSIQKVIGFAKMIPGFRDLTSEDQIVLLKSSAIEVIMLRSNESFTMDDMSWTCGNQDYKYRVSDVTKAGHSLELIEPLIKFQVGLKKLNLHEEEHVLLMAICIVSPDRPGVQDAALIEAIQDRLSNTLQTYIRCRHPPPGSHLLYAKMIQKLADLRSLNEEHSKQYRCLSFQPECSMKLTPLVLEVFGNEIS
Thyroid hormone receptor beta (Homo sapiens), sequence (P10828 whole entry, looked up): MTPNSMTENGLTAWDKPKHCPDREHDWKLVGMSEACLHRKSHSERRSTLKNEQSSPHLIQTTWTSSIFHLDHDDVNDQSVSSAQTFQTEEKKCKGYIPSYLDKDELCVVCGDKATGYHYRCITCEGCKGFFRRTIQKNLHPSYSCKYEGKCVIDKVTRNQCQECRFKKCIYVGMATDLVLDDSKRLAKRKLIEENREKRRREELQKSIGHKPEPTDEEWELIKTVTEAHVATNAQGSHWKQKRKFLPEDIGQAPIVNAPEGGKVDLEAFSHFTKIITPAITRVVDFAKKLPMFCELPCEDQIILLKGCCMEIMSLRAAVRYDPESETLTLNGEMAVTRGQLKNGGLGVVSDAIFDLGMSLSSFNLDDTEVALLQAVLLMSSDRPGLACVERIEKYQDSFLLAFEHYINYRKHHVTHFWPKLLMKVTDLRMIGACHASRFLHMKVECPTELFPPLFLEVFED
Retinoic acid receptor RXR-alpha (Homo sapiens), sequence (P19793 whole entry, looked up): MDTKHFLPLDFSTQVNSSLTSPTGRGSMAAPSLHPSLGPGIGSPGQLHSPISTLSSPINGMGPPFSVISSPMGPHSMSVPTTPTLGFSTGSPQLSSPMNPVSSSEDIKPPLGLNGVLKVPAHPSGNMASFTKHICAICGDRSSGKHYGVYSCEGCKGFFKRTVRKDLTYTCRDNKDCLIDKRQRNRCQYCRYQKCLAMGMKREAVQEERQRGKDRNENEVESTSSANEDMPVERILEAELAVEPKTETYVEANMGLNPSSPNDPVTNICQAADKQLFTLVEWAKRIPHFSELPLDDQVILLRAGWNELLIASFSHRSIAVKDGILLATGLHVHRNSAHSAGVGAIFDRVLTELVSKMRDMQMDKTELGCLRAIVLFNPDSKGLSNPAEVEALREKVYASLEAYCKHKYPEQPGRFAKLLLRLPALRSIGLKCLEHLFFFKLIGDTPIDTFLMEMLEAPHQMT
Nuclear receptor subfamily 1 group I member 2 (Rattus norvegicus), sequence (Q9R1A7 whole entry, looked up): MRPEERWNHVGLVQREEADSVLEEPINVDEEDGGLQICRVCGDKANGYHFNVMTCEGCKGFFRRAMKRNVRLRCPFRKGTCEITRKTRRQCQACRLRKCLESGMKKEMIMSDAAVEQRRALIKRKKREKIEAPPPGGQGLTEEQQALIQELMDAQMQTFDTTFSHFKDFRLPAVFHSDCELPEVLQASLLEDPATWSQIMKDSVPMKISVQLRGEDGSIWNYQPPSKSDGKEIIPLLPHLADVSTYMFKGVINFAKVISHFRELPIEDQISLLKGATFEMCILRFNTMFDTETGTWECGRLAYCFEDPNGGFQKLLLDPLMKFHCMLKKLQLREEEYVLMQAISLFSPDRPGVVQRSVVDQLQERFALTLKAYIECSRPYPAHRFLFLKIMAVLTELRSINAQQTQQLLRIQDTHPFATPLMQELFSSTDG
Nuclear receptor ROR-gamma (Homo sapiens), sequence (P51449 whole entry, looked up): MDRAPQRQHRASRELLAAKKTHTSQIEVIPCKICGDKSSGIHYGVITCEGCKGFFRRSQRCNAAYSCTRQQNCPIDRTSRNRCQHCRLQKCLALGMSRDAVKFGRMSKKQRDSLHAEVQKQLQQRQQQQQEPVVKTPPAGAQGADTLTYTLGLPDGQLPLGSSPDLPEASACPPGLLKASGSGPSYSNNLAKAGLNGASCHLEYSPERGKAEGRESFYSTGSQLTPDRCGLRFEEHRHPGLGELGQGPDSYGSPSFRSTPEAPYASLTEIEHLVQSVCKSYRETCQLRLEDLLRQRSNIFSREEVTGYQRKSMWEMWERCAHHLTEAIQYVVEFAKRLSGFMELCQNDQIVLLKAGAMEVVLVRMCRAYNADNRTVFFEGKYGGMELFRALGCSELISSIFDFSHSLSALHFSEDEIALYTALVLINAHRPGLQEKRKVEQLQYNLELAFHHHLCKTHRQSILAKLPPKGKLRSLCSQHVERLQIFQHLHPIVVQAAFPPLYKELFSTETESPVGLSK
Tumor necrosis factor (Homo sapiens), sequence (P01375 whole entry, looked up): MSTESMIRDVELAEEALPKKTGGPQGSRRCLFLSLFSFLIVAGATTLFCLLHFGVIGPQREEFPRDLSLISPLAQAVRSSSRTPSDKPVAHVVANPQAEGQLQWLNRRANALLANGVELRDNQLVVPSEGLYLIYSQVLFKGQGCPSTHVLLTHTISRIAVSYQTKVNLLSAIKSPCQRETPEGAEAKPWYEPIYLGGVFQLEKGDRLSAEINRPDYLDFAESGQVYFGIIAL
Peroxisome proliferator-activated receptor alpha (Homo sapiens), sequence (Q07869 whole entry, looked up, the tested form may be a part): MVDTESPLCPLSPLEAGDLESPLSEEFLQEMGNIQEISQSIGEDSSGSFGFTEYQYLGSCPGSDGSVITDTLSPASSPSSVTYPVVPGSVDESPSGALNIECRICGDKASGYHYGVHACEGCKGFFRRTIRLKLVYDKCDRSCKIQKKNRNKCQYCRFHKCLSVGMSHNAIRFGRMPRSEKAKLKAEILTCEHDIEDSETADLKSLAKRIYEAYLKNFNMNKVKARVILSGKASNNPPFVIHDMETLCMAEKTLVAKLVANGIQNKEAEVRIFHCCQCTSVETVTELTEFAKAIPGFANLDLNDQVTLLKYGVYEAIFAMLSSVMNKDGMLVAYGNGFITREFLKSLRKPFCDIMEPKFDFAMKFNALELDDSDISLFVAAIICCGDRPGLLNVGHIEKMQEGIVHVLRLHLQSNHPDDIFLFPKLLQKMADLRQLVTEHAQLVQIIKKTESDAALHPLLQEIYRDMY

As to `CC1=CC(=O)CC(C)(C)C1(O)/C=C/C(C)=C\C(=O)O` (stereo not given), the result in [1], in assay [2], in assay [3], in [4], in [6] and in assay [7] was inactive. For the same molecule, the outcome in [14], in assay [15], in [16] and in assay [19] was inactive. Further, the max response in assay [5] is -10.1%; in [8], -3.21%; in [9] it was 0.0259% (inactive); in [18] it was 6.6% (inactive); in [20] it was -0.742% (inactive). For the same molecule, the activity change % (negative = inhibition) in [10] was -6.36% (inactive). In assay [11], the Potency is 37.6 µM (active). The activation in [12] is -1.58% (inactive); in assay [13] it was 1.73% (inactive); in assay [17], -0.944% (inactive).
